These results are taken from paper PMC5700166.

Experiment [1] concerns the target T1, GST-Nv-NF-kB (Ser allele) (Nematostella vectensis, UniProt A7UNT2 2-411).
T1 sequence: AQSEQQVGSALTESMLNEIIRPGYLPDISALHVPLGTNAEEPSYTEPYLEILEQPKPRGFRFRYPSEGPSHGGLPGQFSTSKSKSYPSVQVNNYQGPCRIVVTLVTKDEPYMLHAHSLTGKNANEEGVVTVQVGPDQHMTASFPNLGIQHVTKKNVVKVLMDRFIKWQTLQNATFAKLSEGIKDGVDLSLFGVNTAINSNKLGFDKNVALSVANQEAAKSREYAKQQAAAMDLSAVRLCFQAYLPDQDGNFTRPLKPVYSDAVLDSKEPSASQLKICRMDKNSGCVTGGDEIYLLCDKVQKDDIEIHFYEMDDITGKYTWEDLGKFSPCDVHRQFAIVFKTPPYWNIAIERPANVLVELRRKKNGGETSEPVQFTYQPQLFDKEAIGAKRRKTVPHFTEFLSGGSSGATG
As to the kind of experiment: protein-binding microarray (PBM); PBM: ~300 nM protein, 6 mM HEPES pH 7.8, 80 mM KCl, 0.5 mM EDTA, 0.5 mM EGTA, 6% glycerol, 35 ng/ul poly-dIdC, 1% milk, 1 h, room temperature; Ap Aiptasia and Nv Nematostella (sea anemones) / Co Capsaspora / Aq Amphimedon (sponge) / Dm Drosophila / Hu human; RHD is the Rel homology domain; high values mean tight binding. The settings on record: dsDNA, one strand shown.

Another experiment deals with GST-Hu-p50 (Homo sapiens, UniProt P19838 7-356). The description is as above. The settings on record: dsDNA, one strand shown.
GST-Hu-p50, sequence (P19838 7-356): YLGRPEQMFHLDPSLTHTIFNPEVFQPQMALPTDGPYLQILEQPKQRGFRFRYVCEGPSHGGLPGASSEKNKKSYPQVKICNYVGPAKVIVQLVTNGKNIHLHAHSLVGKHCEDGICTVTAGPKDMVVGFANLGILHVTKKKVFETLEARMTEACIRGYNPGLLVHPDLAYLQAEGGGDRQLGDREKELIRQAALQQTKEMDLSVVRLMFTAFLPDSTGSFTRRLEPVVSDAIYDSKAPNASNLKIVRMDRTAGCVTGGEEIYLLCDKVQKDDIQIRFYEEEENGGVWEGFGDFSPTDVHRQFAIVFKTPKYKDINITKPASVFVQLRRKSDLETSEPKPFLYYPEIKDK

In the case of “CCGATTAACATCAGGGGTTTCCATGATGTTAATCGGGTCTTGATTCGCTTGACGCTGCTG”, the binding signal in experiment [1] is 4 z-score; in the experiment with GST-Hu-p50 it was 4.95 z-score.

In the case of “CCGATTAACATCACCAATTTCCCTGATGTTAATCGGGTCTTGATTCGCTTGACGCTGCTG”, the binding signal in experiment [1] was 6.05 z-score; with GST-Hu-p50, 3.76 z-score.

On to “CCGATTAACATCAGGGAATCCTATGATGTTAATCGGGTCTTGATTCGCTTGACGCTGCTG”, for which the binding signal in experiment [1] was found to be 4.4 z-score; with GST-Hu-p50 it was 2.72 z-score.

Consider “CCGATTAACATCAGGGAATATAATGATGTTAATCGGGTCTTGATTCGCTTGACGCTGCTG”, for which the binding signal amounted to 3.88 z-score in experiment [1] and 2.29 z-score with GST-Hu-p50.

Regarding “CCGATTAACATCAGGAAGACCCCTGATGTTAATCGGGTCTTGATTCGCTTGACGCTGCTG”, the binding signal in experiment [1] turned out to be 1.11 z-score; in the experiment with GST-Hu-p50, 3.37 z-score.

In the case of “CCGATTAACATCAGGGAATGTACTGATGTTAATCGGGTCTTGATTCGCTTGACGCTGCTG”, the binding signal in experiment [1] turned out to be 3.55 z-score; with GST-Hu-p50, 2.72 z-score.

Turning to “CCGATTAACATCAGGAAATTTGATGATGTTAATCGGGTCTTGATTCGCTTGACGCTGCTG”, the results for the binding signal (in experiment [1]; with GST-Hu-p50) were 1.01 z-score and 1 z-score, respectively.

On to “CCGATTAACATCAACAGGGAAAATGATGTTAATCGGGTCTTGATTCGCTTGACGCTGCTG”, for which the binding signal worked out at 5.98 z-score in experiment [1] and 3.34 z-score with GST-Hu-p50.

As to “CCGATTAACATCACGGGAAACCCTGATGTTAATCGGGTCTTGATTCGCTTGACGCTGCTG”, the values for the binding signal (in experiment [1]; with GST-Hu-p50) were 3.35 z-score and 2.62 z-score, respectively.

With “CCGATTAACATCACGGTGGGAAATGATGTTAATCGGGTCTTGATTCGCTTGACGCTGCTG”, the binding signal in experiment [1] amounted to 2.58 z-score; with GST-Hu-p50, 1.86 z-score.

As for “CCGATTAACATCAGGGAAATAAATGATGTTAATCGGGTCTTGATTCGCTTGACGCTGCTG”, the binding signal is 4.6 z-score in experiment [1] and 3.23 z-score with GST-Hu-p50.

For “CCGATTAACATCACGGGTTTTTCTGATGTTAATCGGGTCTTGATTCGCTTGACGCTGCTG”, the results for the binding signal (in experiment [1]; with GST-Hu-p50) were 3.59 z-score and 3.63 z-score, respectively.

“CCGATTAACATCAGGGGTCCCCATGATGTTAATCGGGTCTTGATTCGCTTGACGCTGCTG”: the binding signal in experiment [1] was 1.95 z-score; with GST-Hu-p50, 2.54 z-score.

As to “CCGATTAACATCACAACACCCCCTGATGTTAATCGGGTCTTGATTCGCTTGACGCTGCTG”, the binding signal stood at 5.01 z-score in experiment [1] and 4.62 z-score in the experiment with GST-Hu-p50.
